Screening data: PubChem BioAssay, National Center for Advancing Translational Sciences (NCATS)
DT40 TDP1 CPT: qHTS for Inhibitors of human tyrosyl-DNA phosphodiesterase 1 (TDP1): qHTS in cells in presence of CPT; 12% of 420,000 active; chicken DT40 Tdp1-/-;hTDP1 cells + 20 nM CPT, ATP luminescence, 48 h; Potency, µM (series often up to 46.2 µM), inactives show at the top dose activity change, negative = growth inhibition, hits mostly inhibitors; also: potency is read from the fitted curve at half-maximal effect; % is scaled to controls: 0 for no effect and ±100 for the full control effect; nearly all actives have a fitted effect of over 55% in size
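Cell growth measured by CellTiter-Glo luminescence after a minimum 48 h, 37 C compound exposure with 20 nM CPT in Tdp1-knockout DT40 cells stably expressing hTDP1, seeded 400/well; qHTS titration format.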
HepG2 tox: qHTS for Inhibitors of TGF-b: Cytotox Counterscreen. HepG2 CAGA-GFP viability, ATP luminescence, 18 h. 0.76% of 410,000 active. Potency, µM (series often up to 46.1 µM), for the others: top-dose activity change, negative = cytotoxicity, hits mostly cytotoxic; also: potency is read from the fitted curve at half-maximal effect
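HepG2 CAGA-GFP cells (1000/well, DMEM with 1% FBS) received compound, then TGF-beta at 500 pg/mL final, and were incubated 18 hours at 37 degrees C. Viability was read by CellTiter-Glo luminescence. Media-only wells were set as complete cell-killing and DMSO as no toxicity.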
TDP1 inh: qHTS Assay for Inhibitors of Tyrosyl-DNA Phosphodiesterase (TDP1); Tyrosyl-DNA phosphodiesterase 1 (Homo sapiens), Q9NUW8; recombinant TDP1, AlphaScreen DNA substrate cleavage; Potency, µM (doses to about 130 µM), inactives show at the highest dose activity change, negative = inhibition, hits mostly inhibitors; 0.28% of 350,000 active; also: potency is read from the fitted curve at half-maximal effect; % is scaled to controls: 0 for no effect and ±100 for the full control effect; nearly all actives have a fitted effect of over 40% in size
Target sequence (Q9NUW8 whole entry, looked up): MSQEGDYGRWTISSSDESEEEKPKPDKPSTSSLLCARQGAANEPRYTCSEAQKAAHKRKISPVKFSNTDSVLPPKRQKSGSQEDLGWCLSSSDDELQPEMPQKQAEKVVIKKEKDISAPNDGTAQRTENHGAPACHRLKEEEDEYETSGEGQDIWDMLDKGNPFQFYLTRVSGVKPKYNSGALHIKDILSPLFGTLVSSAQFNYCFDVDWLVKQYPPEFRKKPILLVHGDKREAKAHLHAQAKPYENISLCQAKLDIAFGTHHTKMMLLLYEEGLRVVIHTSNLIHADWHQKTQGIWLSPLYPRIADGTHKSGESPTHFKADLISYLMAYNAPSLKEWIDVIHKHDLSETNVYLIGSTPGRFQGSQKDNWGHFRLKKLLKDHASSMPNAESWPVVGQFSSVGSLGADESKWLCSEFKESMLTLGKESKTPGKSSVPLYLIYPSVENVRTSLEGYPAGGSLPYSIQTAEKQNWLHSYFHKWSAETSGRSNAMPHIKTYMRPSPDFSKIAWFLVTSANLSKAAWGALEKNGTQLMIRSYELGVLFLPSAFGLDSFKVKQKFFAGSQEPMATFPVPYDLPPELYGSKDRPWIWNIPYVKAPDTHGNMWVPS
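Here, a 5' biotin and 3' phosphotyrosine-FITC DNA oligonucleotide reports Tdp1 activity: intact substrate bridges AlphaScreen beads, while cleavage leaves a 3' phosphate and drops signal. All incubations at room temperature.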
TGFb inhibitor: qHTS for Inhibitors of TGF-b; 1.2% of 410,000 active; AID 588855, 2011; Potency, µM (titrated, usually from 46.1 µM), for inactives: at the highest dose activity, negative = inhibition, hits mostly inhibitors; HepG2 CAGA-GFP TGF-b/SMAD3 reporter, GFP fluorescence, 18 h; TGF-beta stimulated, 500 pg/mL final; also: potency is read from the fitted curve at half-maximal effect; % is scaled to controls: 0 for no effect and ±100 for the full control effect; nearly all actives have a fitted effect of over 65% in size
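Per well, imaged GFP fluorescence of HEPG2 CAGA-GFP cells gives the signal; cells get compound, then TGF-beta (500 pg/mL final), 18 h at 37 degrees C; %Activity versus -TGF-beta and +DMSO controls.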
TDP1 cell noCPT: qHTS for Inhibitors of human tyrosyl-DNA phosphodiesterase 1 (TDP1): qHTS in cells in absence of CPT. DT40 Tdp1-/- hTDP1 cells, no CPT, ATP luminescence, 48 h. Potency, µM (titrated, usually from 46.2 µM), for inactives: at the top dose activity change, negative = growth inhibition, actives largely listed as inhibitors. 15% of 420,000 active. AID 686978, 2013; also: potency is read from the fitted curve at half-maximal effect; % is scaled to controls: 0 for no effect and ±100 for the full control effect; nearly all actives have a fitted effect of over 55% in size
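Readout: luminescence from CellTiter-Glo after 30 min in the dark at RT. Cells: DT40 Tdp1-/- with stable hTDP1, 400/well. Exposure: compounds alone, ≥48 hr, 37 °C.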
IL1B secr inh: qHTS for Inhibitors of Inflammasome Signaling: IL-1-beta AlphaLISA Primary Screen. THP-1 LPS/ATP IL-1B secretion, AlphaLISA, 16 h; active compounds read low. activity change, % at 57.5 µM. 4.7% of 360,000 active. AID 743279, 2014; in the data active = activity change below about -50%; inconclusive = mostly about -30% to -49%; also: % is scaled to controls: 0 for no effect and ±100 for the full control effect
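THP-1 cells pretreated 1 hr with compounds (up to 57.5 uM final), then stimulated with LPS (250 ng/mL final) plus ATP (1.25 mM final); secreted IL-1B measured by AlphaLISA after 16 hr, decreased signal indicating inhibition.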
* = called active by the depositor; i = inactive; u = inconclusive; x = not tested or not shown; [ ] = remark or other dose. Hits are enriched below; roughly 19% of the tested compounds scored in any of these assays. Unless noted, calls follow the shape of the dose curve; as a rule, active = well fitted curve in the direction sought with a large enough effect; inconclusive = small, poorly fitted or top-dose-only effect, or another doubt; inactive = no such curve, though single readings can be large; an effect the other way counts as inactive or inconclusive.

SMILES | DT40 TDP1 CPT | HepG2 tox | TDP1 inh | TGFb inhibitor | TDP1 cell noCPT | IL1B secr inh
COC(=O)[C@@H]1C=C[C@H](C)[C@H](CCOc2ccccc2)O1 | x | x | 1% | x | x | x
CCOC(=O)N1CCN(S(=O)(=O)c2cc(C)c(C)cc2C)CC1 | u | -53% | 3% | -23% | u | -4
C=CCn1c(SC(F)F)nc2scc(-c3ccco3)c2c1=O | 9% | -17% | 4% | 10µM* | 5% | u
COc1ccc(CNc2nc(-c3ccc(C(=O)N(C)C)cc3)nc3ccccc23)c(OC)c1 | u | x | -13% | x | u | x
CC(C)CCn1c(SCC(=O)NC2CCS(=O)(=O)C2)nc2cc(Cl)ccc2c1=O (stereo not given) | -6% | -2% | -1% | -2% | -15% | -18
COc1ccc(S(=O)(=O)Nc2cc3c4c(c2)CC(=O)N4CCC3)cc1C | u | -21% | 1% | 15% | u | 19
O=C(Cn1cnc2cc([N+](=O)[O-])ccc2c1=O)NCc1ccc(Cl)cc1 | -3% | -8% | -1% | -1% | u | 0
COc1cc2c(cc1OC)-c1cc(NC3CCCC3)nc(=O)n1CC2 | -28% | 8% | 7% | 8% | u | 1
COc1ccc(-c2cc(C(=O)O)c3ccccc3n2)c(OC)c1 | -10% | 3% | 0% | 8% | -12% | 20
COc1ccc(CCNC(=O)Cn2c([N+](=O)[O-])cnc2C)cc1OC | 5% | -1% | 4% | 9% | 0% | 28
Cc1ccc2nc(-c3ccc(C)o3)c(NC3CCCC3)n2c1 | 11µM* | x | 5% | x | 13µM* | x
CCOc1ccc(N(CC)C(=O)CCc2nc(-c3ccccc3F)no2)cc1 | u | -14% | -4%[12.3 µM] | u | u | x
O=C(c1cc(Sc2cccc(Cl)c2)nc2ccccc12)N1CCN(c2ccccn2)CC1 | 15µM* | -2% | -1% | -19% | u | -13
CCn1c(=O)c(=O)[nH]c2cc(C(=O)N(C)Cc3ccc(OC)c(F)c3)ccc21 | -19% | -19% | 0% | -23% | -17% | 22
O=C(NCC1CCN(c2ccc(S(=O)(=O)N3CCOCC3)cc2)CC1)Nc1ccccc1 | u | -16% | x | -25% | 23µM* | 0
Cc1cc(C)c(C(=O)NC2CC(C)(C)Cc3c2cnn3-c2cccc(F)c2)[nH]1 (stereo not given) | u | 5% | 7% | u | u | -4
O=C(Cc1ccc(Cl)cc1)Nc1ccccc1N1CCN(C(=O)c2ccccc2)CC1 | u | -43% | -2% | u | 21µM* | u
O=C(NCCCCNC(=O)c1ccccc1Br)c1ccccc1Br | 6% | 16% | x | 20% | 12% | -8
CC12C=C(/C=C/c3ccc(Br)cc3)C(C)(C1)C(c1ccc(Br)cc1)CC2=O (stereo not given) | x | x | 7%[21 µM] | x | x | x
Cn1ccc2c(N3CCCC3)cc3c(c21)C1CCC3C1 (stereo not given) | 21µM* | 3% | x | u | 15µM* | 13
C[C@@H]1CCC(=O)N(C[C@@H](C)CSc2ccccc2)CC1 | u | -21% | x | u | u | 3
COCCN1Cc2cccc(C(=O)Nc3cc(OC)ccc3OC)c2C1=O | u | -19% | 7% | -9% | u | 1
COc1ccc(N2CCN(C(=O)[C@@H]3CCCN3C3=NS(=O)(=O)c4ccccc43)CC2)cc1 | -11% | -46% | 1% | 14% | -3% | -7
CCN(CC)S(=O)(=O)c1ccc2c(c1)nc(SCC(=O)N1CCCCCC1)n2-c1ccc(OC)cc1 | 15µM* | -6% | 2% | -27% | 23µM* | u
CCN(c1ccccc1)S(=O)(=O)c1ccc(Cl)c(C(=O)N2CCCC2)c1 | u | 1% | 0% | -4% | 15µM* | 32
SMILES | DT40 TDP1 CPT | HepG2 tox | TDP1 inh | TGFb inhibitor | TDP1 cell noCPT | IL1B secr inh
Cc1cccc(N(C)C(=O)Cn2c(=O)oc3cc(S(=O)(=O)N4CCCCC4)ccc32)c1 | 0% | -4% | 2% | -4% | -11% | x
Cn1nnnc1SCCCNCc1ccccc1OCc1ccc(Cl)cc1 | 18µM* | -28% | 4% | u | 23µM* | x
Cc1cccc(CNc2ccc(C(CC(N)=O)NC(=O)c3ccccc3)cc2[N+](=O)[O-])c1 (stereo not given) | u | -9% | 0% | -23% | u | -10
CCCOc1ccc(CC2C(=O)Nc3ccc(Br)cc32)cc1 (stereo not given) | u | -95% | -3% | 11µM* | 18µM* | x
O=C1c2ccccc2C(=O)N1c1ccc(O)cc1 | -2% | -10% | 1% | 1% | 1% | x
CC(C)(C)OC(=O)N1CCC[C@H]1c1nnc(SCc2cccc(Cl)c2)o1 | -1% | 47% | -6% | 48% | -29% | -14
COc1ccc(CNC(=O)C2CC(C)=C(C)CC2C(=O)O)cc1OC (stereo not given) | 1.3µM* | 1% | 4% | -1% | 1.3µM* | 24
COc1ccc(CCNC(=O)c2c[nH]c3ccc(F)cc3c2=O)cc1OC | u | -9% | x | -4% | 13µM* | 0
O=C(Nc1nc2ccccc2s1)c1cc(-c2ccccc2)nn1-c1ccccc1 | u | 1% | 3% | -10% | 10µM* | -14
COc1ccc(-c2cc(C(=O)N/N=C/c3cccnc3)c3cc(C)cc(C)c3n2)cc1 | 18µM* | 53% | 4%[56.1 µM] | 1% | 8.2µM* | i
Cc1ccc(NC(=O)CNC(=O)c2ccco2)nc1 | 1% | -4% | 2% | -6% | 21% | 24
COCC(=O)Nc1cc(C(=O)NC2Cc3ccccc3C2)cc2nc(-c3cccnc3)n(C)c12 | -10%[9.04 µM] | x | x | x | -13% | x
COc1ccc(OCC(=O)NNC(=S)NC(=O)C2CC2)cc1 | 16µM* | 4% | 5% | 1% | u | 29
O=C(CCNC(=O)c1ccc([N+](=O)[O-])cc1)NCCc1ccccc1 | u | -15% | x | 4% | u | -57*
Cc1ccc(-n2nc(C(=O)N3CCN(c4cccc(C(F)(F)F)c4)CC3)c(=O)n(C)c2=O)cc1 | u | -6% | 11% | u | 18µM* | x
